# G9a block: blocks human histone lysine methyltransferase G9a; G9a H3K9 monomethylation, AlphaScreen, 2 h; Potency, µM (doses to about 102 µM), inactives show top-dose activity, negative = inhibition, actives largely listed as inhibitors; 350,000 tested, 8.8% active; AID 504332; further: on the % scale 0 is the no-effect control and ±100 the full control effect; nearly all actives have a fitted effect of over 75% in size
#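 Compounds were preincubated with 20 nM G9a for 15 min, after which biotinylated H3K9 peptide (500 nM) and SAM (20 uM) started a 2 h room-temperature reaction. Monomethylated product was quantified by antibody-based AlphaScreen chemiluminescence.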
# BAZ2B block: blocks human BAZ2B | Potency, µM (top dose mostly 114 µM), inactives show at the highest dose activity change, negative = inhibition, hits mostly inhibitors | 360,000 tested, 4.4% active | Q9UIF8 | AID 504333 | AlphaScreen BAZ2B-H3K14Ac peptide displacement; further: on the % scale 0 is the no-effect control and ±100 the full control effect; nearly all actives have a fitted effect of over 60% in size
#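 Protein-peptide AlphaScreen: BAZ2B 50 nM, b-H3K14Ac 50 nM, 1x PBS pH 7.4 + 0.01% Tween-20. Preincubation 30 min RT; cpd 30 min RT (top 110 uM); beads 20 min RT, light-protected.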
# PLK1 PBD inh: PLK1 (human) polo-box domain binding inhibition. P53350. Plk1 PBD binding of FITC phosphopeptide, fluorescence polarization. Potency, µM, for the others: max response, negative = inhibition, usual class: inhibitors. 360,000 tested, 2.8% active; further: series mostly up to about 57 µM; on the % scale 0 is the no-effect control and ±100 the full control effect; nearly all actives have a fitted effect of over 65% in size
# Sfp inh: blocks B. subtilis Sfp PPTase activity; Q9F4F7; Biochemical Sfp PPTase activity, qHTS; Potency, µM, for the others: largest response in the series, negative = inhibition, usual class: inhibitors; 310,000 tested, 3.5% active;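 further: the enzyme is Sfp with the accession as filed and its product quenches rhodamine fluorescence; 0% = enzyme reaction without inhibitor and -100% = no enzyme wells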
#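 Sfp 15 nM + cpd, 15 min RT; start w/ rhodamine-CoA 5 uM, BHQ-2-YbbR 12.5 uM (final); 50 mM Hepes pH 7.6, 10 mM MgCl2, 0.01% NP-40, 0.01% BSA; read 525/598 nm at 0 and 30 min.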
# JMJD2A Tudor inh: JMJD2A Tudor domain (human) inhibition; AlphaScreen JMJD2A-Tudor / H3K4me3 peptide binding; AID 504339; 390,000 tested, 4.4% active; Potency, µM (doses to about 114 µM), without a hit: at the highest dose activity change, negative = inhibition, actives largely listed as inhibitors; further: on the % scale 0 is the no-effect control and ±100 the full control effect; nearly all actives have a fitted effect of over 50% in size
# HP1b chromo inh: blocks HP1-beta chromodomain binding to methylated histone tails | AlphaScreen HP1-beta / biotin-H3K9me3 peptide binding | P83916 | 390,000 tested, 0.56% active | AID 540317 | Potency, µM (highest dose often 114 µM), without a hit: at the highest dose activity change, negative = inhibition, usual class: inhibitors; further: nearly all actives have a fitted effect of over 70% in size
#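 Compound inhibition of the preformed complex between 50 nM HP1-beta and 50 nM biotinylated H3K9me3 peptide was read by AlphaScreen. Buffer was PBS pH 7.4 with 0.01% Tween-20. Incubations ran 30 min at room temperature, with 10 ug/mL donor/acceptor beads.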
# An asterisk follows results filed as active; u = inconclusive; x = no result shown; [ ] = remark or other dose. This is a sample that favours compounds with a hit; in the whole collection about 12% have one here. The call rests on the fitted dose curve; in most records, active means well fitted curve in the direction sought with a large enough effect; inconclusive means small, poorly fitted or top-dose-only effect, or another doubt; inactive means no such curve, though single readings can be large; an effect the other way counts as inactive or inconclusive. Potency means the concentration at half of the fitted maximal effect.
SMILES,G9a block,BAZ2B block,PLK1 PBD inh,Sfp inh,JMJD2A Tudor inh,HP1b chromo inh
CN1CCN(c2ccccc2NC(=O)c2ccc(N3CCCCC3)c([N+](=O)[O-])c2)CC1,u,40µM*,-5%,u,50µM*,u
COC(=O)c1cc(NC(=O)CN(c2ccccc2)S(=O)(=O)N(C)C)ccc1Cl,-2%[59 µM],0%,x,x,-8%,34%
Cc1ccc(C)c(NC(=O)c2ccccc2NC(=O)C2CCCO2)c1 (stereo unspecified),9%,-2%,-8%,8%,-17%,34%
c1ccc(-c2cn(C[C@H]3CC[C@@H]([C@@H]4CC[C@H](Cn5cc(-c6ccccn6)nn5)O4)O3)nn2)nc1,u,0.71µM*,4%,-10%,3.2µM*,33%
CC1CN(/C(=N\S(=O)(=O)c2ccccc2)c2ccccc2)CC(C)O1 (stereo unspecified),u,0%,7%,8%,2%,42%
COc1ccc(C2C(=O)NN=C2C)cc1 (stereo unspecified),x,x,-11%,x,-6%,20%
CCCCOC(=O)/C=C\C(=O)NC(N)=O,45µM*,-4%,-9%,-4%,1%,11%
Cc1ccccc1C(=O)c1cccn1CC(=O)NCCN1CCN(c2cccc(C)c2C)CC1,-6%[59 µM],u,-6%,-5%,50µM*,u
COc1ccc(OC)c(S(=O)(=O)N2CCCC2C(=O)NC(C)c2ccccc2)c1 (stereo unspecified),x,7%,0%,17%,-3%,40%
CN1C(=O)/C(=C/C=C2\SCCN2C)SC1=S,8.9µM*,-10%,x,-24%,x,x
COc1ccc(CNC(=O)Cc2c(C)c3c(cc(C)c4c(C)c(C)oc43)oc2=O)cc1OC,8%[59 µM],-12%,x,x,-13%,23%
O=C(CC1C(=O)NCCN1Cc1cccc(Oc2ccccc2)c1)NCCc1ccccn1 (stereo unspecified),22µM*,-4%,-26%,3%,-30%,28%
CC(C)NC(=O)CCCn1cc([N+](=O)[O-])cn1,50µM*,-11%,-20%,-5%,-17%,32%
O=[N+]([O-])c1ccccc1/C=N/N1CCN(Cc2ccccc2)CC1,40µM*,28µM*,-9%,8%,25µM*,u
Cn1c(=O)c2cc(NCc3ccccc3)nnc2n(C)c1=O,14µM*,-8%,-12%,u,3%,36%
CCC(=O)/C=C1\Sc2ccc(OC)cc2N1CCO,-22%[59 µM],8%,-9%,-7%,-13%,52%
O=C(c1ccnc(Cl)c1)N1CCCC(Nc2ccc(F)cc2)C1 (stereo unspecified),-14%,0%,7%,-2%,-22%,20%
O=c1c(-c2ccco2)[n+]([O-])c2ccccc2n1OCc1ccccc1[N+](=O)[O-],35µM*,-33%,-23%,50µM*,3%,28%
CCC(=O)NNc1nc2c(C)cccc2s1,u,x,-6%,50µM*,-8%,30%
O=C(Nc1ccccc1)c1ccc(-c2ccc([N+](=O)[O-])cc2)o1,35µM*,-11%,-23%,50µM*,u,u
O=[N+]([O-])c1ccc2[nH]c(=S)[nH]c2c1,x,x,27µM*,x,-52%,-2%[57 µM]
CNC(=S)NCC(O)c1ccc([N+](=O)[O-])cc1 (stereo unspecified),-1%,-17%,-21%,6%,-13%,24%
COc1cc(C=NN2CCCCC2)cc(OC)c1OC,x,x,1%,x,x,x
O=C(Cc1ccc(F)cc1)NCCc1csc2nc(-c3ccccc3F)nn12,1%[59 µM],5%,x,x,5%,20%[57 µM]
Cc1ccc(-c2onc3ccc(C(=O)O)cc23)cc1,40µM*,-20%,-10%,-8%,-21%,28%
SMILES,G9a block,BAZ2B block,PLK1 PBD inh,Sfp inh,JMJD2A Tudor inh,HP1b chromo inh
O=Cc1ccc2noc(-c3ccc(F)cc3)c2c1,0%[12.7 µM],2%,24µM*,-6%,-9%,-5%
O=C(COC(=O)c1ccc(S(=O)(=O)NCc2ccco2)cc1)NC1CCCCCC1,u,u,-15%,56µM*,u,3%
COC(=O)C1=C(C)N(CCc2cc(OC)c(OC)c(OC)c2)C(=O)N[C@H]1c1ccccc1,x,x,5%,6%,-5%,18%
CC(=O)Nc1ccc(CN(C)c2c(C)nc3ccc(C(=O)Nc4ccc(Cl)c(Cl)c4)cn23)cc1,x,x,-10%,x,x,x
Cc1cc2ncn(CC(O)COC3CCCCC3)c2cc1C (stereo unspecified),6%[59 µM],x,0%,11%,-12%,39%
Cc1cnc(CNc2cc(-c3ccc4c(c3)OCO4)ncn2)cn1,u,x,x,7%,x,x
CN(C)S(=O)(=O)c1cccc2c1C(=O)c1ccccc1C2=O,u,-37%,-1%,1%,-5%,30%
Cc1ccc(NC(=O)C2CC2C)cc1S(=O)(=O)N1CCOCC1 (stereo unspecified),-10%[2.33 µM],5%,-3%,x,-1%,15%
Cc1ccc(-c2onc(C)c2C)cc1S(=O)(=O)NCc1ccc(N(C)C)cc1,11µM*,35µM*,x,x,40µM*,u
CCCCCCCCCCOC(=O)Cn1c(COc2ccccc2C)[n+](C)c2ccccc21,-20%,2%,-21%,45µM*,-32%,20%
COCCN1C(=O)C(=O)/C(=C(/O)c2cccc(OC)c2)C1c1ccncc1 (stereo unspecified),50µM*,-17%,-9%,-3%,u,6%
CCOc1ccc2[nH]c(=O)c(C(c3nnnn3Cc3ccco3)N3CCN(C)CC3)cc2c1 (stereo unspecified),x,-38%,-13%,13%,2%,32%
O=C(c1ccc(F)cc1F)N(Cc1ccccn1)Cc1ccco1,22µM*,u,-5%,-6%,u,23%
O=C(COC(=O)Cc1ccc(F)cc1)NCc1ccco1,u,50µM*,-16%,12%,-15%,54%
CCOC(=O)c1c(-c2ccc(C)o2)csc1NC(=O)CSc1ncn[nH]1,u,u,-23%,28µM*,u,-4%
CC(=O)Nc1cccc(C2=CC(c3ccco3)n3ncnc3N2)c1 (stereo unspecified),u,x,x,-22%,x,x
Cc1cccc(C2c3[nH]c4ccccc4c3CCN2Cc2cccn2-c2ncccn2)c1 (stereo unspecified),x,32µM*,-3%,-25%,50µM*,u
CCNc1ncc2nc(-c3ccccc3)c(=O)n(C[C@H]3CCCO3)c2n1,-2%[0.501 µM],x,x,13%,x,x
O=c1cc2c(n[nH]1)CCCC2,u,u,-6%,6%,56µM*,22%
C=CCn1c(=O)c(C(=O)NC(C)c2ccccc2)c(O)c2ccccc21 (stereo unspecified),66%,22%,-3%,5%,60%,108%

# Source: PubChem
